Columns and labels:
Assay type in all cases: functional
Plasmodium falciparum [1] = experiment: GSK_TCMDC: Inhibition of Plasmodium falciparum 3D7 in whole red blood cells, using parasite LDH activity as an index of growth. Test compounds present at 2uM
Plasmodium falciparum [2] = experiment: GSK_TCMDC: Inhibition of Plasmodium falciparum Dd2 in whole red blood cells, using parasite LDH activity as an index of growth. Test compounds present at 2uM
HepG2 = experiment: GSK_TCMDC: Percent inhibition of human HepG2 cell line. Test compounds present at 10uM.

Structure (SMILES)	Inhibition (Plasmodium falciparum [1]) [%]	Inhibition (Plasmodium falciparum [2]) [%]	Inhibition (HepG2) [%]
O=[N+]([O-])c1ccc(Nc2nc(N/N=C/c3ccc(-c4ccc([N+](=O)[O-])cc4)o3)nc(Nc3ccccc3)n2)cc1	100	74	0
COc1ccc(-c2cccc(NC(=O)c3ccc(F)cc3)c2)cc1CN1CCCN(C)CC1.O=C(O)C(F)(F)F	100	35	26
Cl.Nc1nc(N)c2c(ccc3c2cnn3S(=O)(=O)N2CCCC2)n1	93	3	70
CCCCCCN1CCC(CNCc2cccc(Cl)c2)CC1.O=C(O)C(F)(F)F	85	13	8
CC[C@@]1(O)C(=O)OCc2c1cc1n(c2=O)Cc2c-1nc1cc3c(cc1c2CN1CCN(C)CC1)OCCO3.Cl	98	97	79
CS(=O)(=O)CCNCc1nc(-c2ccc3ncnc(Nc4ccc(OCc5cccc(F)c5)c(Cl)c4)c3c2)cs1.Cl	98	34	8
O=[N+]([O-])c1cc(/C=N/Nc2nc3ccccc3[nH]2)ccc1O	98	14	0
CCN(CC)CCCN(C(=O)Nc1c(Cl)cncc1Cl)c1nc(-c2ccc(F)cc2)cs1	100	93	37
Cc1c(CN2CCC(N3CCC(C(=O)NC4CC4)CC3)CC2)[nH]c2c(Cl)cccc12	92	3	22
CCN(CC1CCN(CC2(O)CCOCC2)CC1)c1cc(C)nc(Nc2ccc(Cl)cc2)n1	100	99	34
Cc1ccccc1C1CCN(C2CCC(NC(=O)/C=C/c3ccc(F)c(F)c3)CC2)CC1 (stereo unspecified)	93	7	34
CCC[C@@H]([C@@H](CC1CCCCC1)C(=O)N[C@@H](CCOC(=O)NCC)C(=O)Nc1nccs1)N(O)C=O	100	79	0
O=C(Nc1ccc(Cl)c(Cl)c1)Nc1ccc(F)c([N+](=O)[O-])c1	100	96	49
CC(C)C[C@H](NC(=O)OC(C)(C)C)C(=O)Nc1ccc(Cc2ccc(NC(=O)[C@H](CC(C)C)NC(=O)OC(C)(C)C)cc2)cc1	94	88	0
CC(C)COc1ccc(Cl)cc1Cc1ccc(-c2nc3cc(F)c(F)cc3[nH]2)o1	95	96	27
O=c1ccccn1CCCC1CCCCN1 (stereo unspecified)	96	0	0
CNc1ccc(CNCc2cccc(-c3ccc(-c4nc5cccc(C)c5[nH]4)s3)c2)cc1.O=C(O)C(F)(F)F	100	88	23
O=C(Cc1cccc(Cl)c1)N1CCc2cc3nccc(N4CCN5CCC[C@H]5C4)c3cc21	96	4	14
Cc1ccc(Cn2ncc(N3CCNCC3)c(Cl)c2=O)cc1NC(=O)Nc1ccc(-c2ccccc2)cc1.O=C(O)C(F)(F)F	90	30	56
CNC(=O)c1cnc(Nc2ccc(OCC(O)CN(C)C)cc2)nc1Nc1cccc(OC)c1.O=C(O)C(F)(F)F (stereo unspecified)	100	97	31
CC(C)(C)c1ccc(-c2cc(C(=O)N[C@@H](CO)C(=O)O)on2)cc1.CC(C)(C)c1ccc(-c2nocc2C(=O)N[C@@H](CO)C(=O)O)cc1	87	0	1
Cc1ccc(Cc2c(N)nc3nc(N)nc(N)c3c2C)cc1.Cl	95	8	59
O=C(Nc1ccc(N2CCCN(Cc3cccc(F)c3)CC2)cc1)c1ccc(F)cc1.O=C(O)C(F)(F)F	96	95	0
O=C(/C=C/c1ccc(Cl)c(Cl)c1)NCCCCCN1CCCN(C(=O)Nc2ccc(Br)cc2)CC1	99	0	38
CC(C)CCNC(=O)C1Cc2c([nH]c3cc(Br)ccc23)C2(CCN(CCc3ccccc3)CC2)N1 (stereo unspecified)	97	48	14
Cc1nc2c(s1)c(=O)cc(CCc1cccc(F)c1F)n2CC(=O)N(Cc1ccc(-c2ccc(C(F)(F)F)cc2)cc1)C1CCN(C(C)C)CC1.O=C(O)C(O)C(O)C(=O)O	100	82	98
CC(C)CN(c1nc(C(=O)NNC(=O)[C@H](CC2CC2)NC(=O)c2cc3cc(OCCN4CCCCC4)ccc3o2)cs1)C1CC1	97	98	2

— ChEMBL document CHEMBL1157539, “Thousands of chemical starting points for antimalarial lead identification” (Nature, 2010)
